Among all 340,000 compounds or so, about 1,000 (0.29%) were called active. No stated cut-off is given here; in the data, inconclusive means inhibition above about 27% without an active follow-up result; inactive means below that. Not all results are given here. Potency and affinity values are given separately.
Assay: NS1A inhibition, H1N1 influenza, cell based functional assay (AID 504329)
Details: percent inhibition, at 12.5 µM, active compounds read high

| Structure (SMILES) | inhibition |
| --- | --- |
| Cc1nc(-c2ccc(Cl)cc2)sc1C(=O)O | -5.39% (inactive) |
| O=C1COc2ccc(S(=O)(=O)N3CCN(c4ccccc4)CC3)cc2N1 | 6.48% (inactive) |
| CN(CC(=O)N1CCN(C2CCCCC2)CC1)S(=O)(=O)c1cccc2nsnc12 | 0.79% (inactive) |
| CC(Sc1nnc(-c2cccnc2)o1)C(=O)NC1CCCC1 (stereo unspecified) | -4.28% (inactive) |
| c1cnc2ccc(-c3ccc4ncccc4c3)cc2c1 | 2.05% (inactive) |
| Nc1ccc2ncccc2c1 | 7.98% (inactive) |
| Cc1ccc2ncccc2c1 | -1.21% (inactive) |
| Nc1ccc(N=Nc2ccccc2)cc1 | 10.5% (inactive) |
| CC(=O)N(C)c1ccc(N=Nc2ccc3ncccc3c2)cc1 | 18.9% (inactive) |
| Nc1ccc(N=Nc2ccc(N)cc2)cc1 | -2.48% (inactive) |
| CC(C)CN(C(=O)c1ccc(=O)n(C)n1)c1c(N)n(Cc2ccccc2)c(=O)[nH]c1=O | -3.79% (inactive) |
| COc1ccccc1NS(=O)(=O)c1cccc(NC(=O)c2cncc(Br)c2)c1 | -6.77% (inactive) |
| COc1cccc(Oc2c(C)oc3c(CN4CCOCC4)c(O)ccc3c2=O)c1 | 8.63% (inactive) |
| Cn1c(N)c(C(=O)CSc2nc3ccccc3c(=O)n2Cc2ccccc2)c(=O)n(C)c1=O | 10.1% (inactive) |
| Cc1ccc(CNC(=O)CCC2CCCN(Cc3c(C)nn(C(C)C)c3C)C2)o1 (stereo unspecified) | 7.13% (inactive) |
| Cc1ccc(Cn2c(C(CO)Nc3nc(-c4ccc(Cl)c([N+](=O)[O-])c4)cs3)nc3ccccc32)cc1 (stereo unspecified) | 1.74% (inactive) |
| O=C(Cc1cccs1)Nc1nnc(SCC(=O)NC2CCCCC2)s1 | 3.29% (inactive) |
| CCN(CC)c1nc(-c2ccccn2)nc(-c2ccccc2)c1C#N | 2.62% (inactive) |
| C=CCNc1nc(-c2ccccc2)c(C(=O)OCC)cc1C#N | 10.4% (inactive) |
| CC(C)Nc1nc(-c2ccccn2)nc(-c2ccccc2)c1C#N | 1.07% (inactive) |
| Oc1ccccc1-c1nc(NC2CCCC2)c2ccccc2n1 | -9.82% (inactive) |
| C=CCNc1cc(C(F)(F)F)nc(-c2ccccn2)n1 | -12.7% (inactive) |
| c1ccc(-c2nc(NC3CCCC3)c3ccccc3n2)cc1 | -1.14% (inactive) |
| Cc1nnc(-c2ccccc2)nc1N(C)C | -13.6% (inactive) |

| Structure (SMILES) | inhibition |
| --- | --- |
| CC(C)Nc1nc(-c2ccccc2)nnc1-c1ccccc1 | -7.91% (inactive) |
| CC(C)c1ccc(NC(=S)Nc2ccc3[nH]c(=O)[nH]c3c2)cc1 | 1.94% (inactive) |
| Cc1ccc(S(=O)(=O)N2CCOCC2)cc1NS(=O)(=O)c1ccc(F)c(F)c1 | -3.51% (inactive) |
| Cc1c(C(=O)Nc2ccccc2)c2cc(O)ccc2n1Cc1ccccc1 | -3.07% (inactive) |
| O=C1CCCN1CCC1CCN(C2CC(=O)N(Cc3ccc(N4CCCC4=O)cc3)C2=O)CC1 (stereo unspecified) | 18.3% (inactive) |
| COc1ccc(OC)c(C(=O)CN2CCN(S(=O)(=O)c3ccc(Br)cc3)CC2)c1 | 0.97% (inactive) |
| NC(=O)c1nsc(C(=O)N(c2ccc(F)cc2)C(C(=O)NC2CCCC2)c2ccncc2)c1N (stereo unspecified) | 7.29% (inactive) |
| CC1CCC2(CC1)C(Nc1cccc(Cl)c1)=NC(=S)N2CC#N (stereo unspecified) | 11.2% (inactive) |
| NC(=O)c1c(NC(=O)Cn2nc(C(=O)O)c3ccccc3c2=O)sc2c1CCC2 | 0.19% (inactive) |
| CCOC(=O)c1c(NC(=O)CSc2nncn2C)sc(C)c1C | -1.87% (inactive) |
| COc1ccc(Oc2nc(-c3ccccn3)ncc2OC)cc1 | 7.31% (inactive) |
| COc1cnc(-c2ccccn2)nc1Oc1ccccc1 | 10.4% (inactive) |
| Cc1nc2c(C)cccc2c2c1COC2 | -0.38% (inactive) |
| CCOC(=O)c1sc(NC(=O)CSc2nc3c(cc2C#N)CCCCC3)c(C#N)c1C | 0.28% (inactive) |
| Cc1c(NC(=O)c2ccc(C(=O)Nc3c(C)n(C)n(-c4ccccc4)c3=O)cc2)c(=O)n(-c2ccccc2)n1C | 11.8% (inactive) |
| CCCCC[C@H]1CN(C2CCCCC2)C(=O)[C@@H]1CC(=O)NCc1ccccc1 | -4.52% (inactive) |
| Cc1ccc2[nH]c3nc(SCC#N)nnc3c2c1 | 3.03% (inactive) |
| Cc1ccc2[nH]c3nc(N/N=C/c4cccc(O)c4)nnc3c2c1 | 5.99% (inactive) |
| Cc1ccc(C)c(N(C)S(=O)(=O)c2ccc3[nH]cc(C(=O)NCCN4CCOCC4)c(=O)c3c2)c1 | 13.2% (inactive) |
| O=[N+]([O-])c1ccc2c(c1N1CCCCC1)=NC1(CCCCC1)[N+]=2[O-] | -7.13% (inactive) |
| CCCCNc1c([N+](=O)[O-])cc(C(=O)O)cc1[N+](=O)[O-] | 25.7% (inactive) |
| [O-][N+]1=c2ccc(Nc3ccccc3)cc2=NC12CCCCC2 | 16.6% (inactive) |
| CCCCNc1nc(N)ncc1[N+](=O)[O-] | -2.32% (inactive) |
| Cc1noc(C)c1S(=O)(=O)N1CCC(C(=O)O)CC1 | -5.05% (inactive) |

| Structure (SMILES) | inhibition |
| --- | --- |
| CC1(C)CC(CCN)(Cc2ccccc2Cl)CCO1 (stereo unspecified) | -1.58% (inactive) |
| COc1ccccc1N1CCN(C(=O)c2c(-c3c(F)cccc3Cl)noc2C)CC1 | -1.81% (inactive) |
| O=C1C(Cl)=C(N2CCCCC2)C(=O)N1c1ccccc1Cl | -3.44% (inactive) |
| O=C1c2ccccc2-c2onc3ccc(Oc4ccccc4)c1c23 | 11.9% (inactive) |
| CN1CCN(c2cccc3c2C(=O)c2ccccc2C3=O)CC1 | 4.2% (inactive) |
| O=C1c2ccccc2C(=O)c2cc(N3CCCCC3)ccc21 | -3.43% (inactive) |
| O=C1c2ccccc2-c2c1cccc2C(=O)N1CCOCC1 | -11.9% (inactive) |
| N#Cc1c(Cl)cccc1N1CCCC1 | -9.33% (inactive) |
| CCOc1ccc2noc3c2c1C(=O)c1ccccc1-3 | 7.74% (inactive) |
| Nc1ccccc1N1CCOCC1 | 0.99% (inactive) |
| O=C(N1CCCC1)C12CC3CC(CC(C3)C1)C2 | -8.92% (inactive) |
| CCCOc1ccc(C(=O)OCC(=O)c2c(N)n(C)c(=O)n(C)c2=O)cc1OCC | -1.83% (inactive) |
| CCN(CC(=O)NC(=O)NCc1ccccc1)CC(=O)Nc1cc(Cl)ccc1C | -8.38% (inactive) |
| CC(C)Cn1c(N)c(C(=O)COC(=O)c2c(F)cccc2F)c(=O)n(C)c1=O | -5.45% (inactive) |
| Cc1ccc(CCNC(=O)c2ccc(CS(=O)(=O)Cc3ccc(F)cc3)o2)cc1 | 2.69% (inactive) |
| O=C(NNc1cccc([N+](=O)[O-])c1)/C(=C\c1cccnc1)NC(=O)c1ccccc1 | 9.25% (inactive) |
| COc1cc(CN(CC(C)C)S(=O)(=O)c2ccccc2Br)cc(OC)c1 | -4.89% (inactive) |
| Cc1ccc(NC(=O)c2cccc(S(=O)(=O)NCc3ccccc3)c2)nc1 | -4.84% (inactive) |
| CCN(CC(=O)Nc1ccccc1OC)C(=O)CSCc1ccc(C)cc1 | 1.31% (inactive) |
| COc1cc(-c2nc(CN3CCN(CC(C)C)C(=O)[C@@H]3C)c(C)o2)ccc1F | 8.73% (inactive) |
| CC(=O)N(C)c1ccc(N2CCOCC2)c2c1C(=O)c1ccccc1C2=O | 16.8% (inactive) |
| CC(=C1C(=O)c2ccccc2C1=O)N1CCN(Cc2ccccc2)CC1 | -9.47% (inactive) |
| O=C1c2ccccc2-c2onc3ccc(NCc4ccco4)c1c23 | 26% (inactive) |
| COc1ccccc1N1CCN(Cc2ccccc2)CC1 | -11.8% (inactive) |

| Structure (SMILES) | inhibition |
| --- | --- |
| CCNc1ccccc(-c2ccc3ccccc3n2)c1=O | -10% (inactive) |
| O=C1C=C(N2CCOCC2)c2ccccc2C1=O | -1.26% (inactive) |
| O=C(O/N=C/c1ccc(Br)cc1)c1ccc(F)cc1 | 5.19% (inactive) |
| CCC(C)N(C(=O)COC(=O)CSc1ccc(C)c(C)c1)C1CCS(=O)(=O)C1 (stereo unspecified) | -5.16% (inactive) |
| COc1ccc2[nH]c(C(=O)NCc3ccccc3)cc2c1 | 15.2% (inactive) |
| Clc1ccccc1-c1ccc2ncnc(NCc3cccs3)c2c1 | 9.25% (inactive) |
| Cc1nc(N2CCCCC2)c2ccsc2n1 | -1.56% (inactive) |
| Cc1ccc(CN2C(=O)C(=O)c3cc(C)ccc32)cc1 | 3.72% (inactive) |
| CN1CCN(C(c2ccc(Cl)cc2)c2cc(Cl)c3cccnc3c2O)CC1 (stereo unspecified) | 2.9% (inactive) |
| CN1CCN(C(c2ccccn2)c2cc(Cl)c3cccnc3c2O)CC1 (stereo unspecified) | 14.5% (inactive) |
| CN1CCN(C(c2ccc(F)cc2)c2ccc3cccnc3c2O)CC1 (stereo unspecified) | 7.02% (inactive) |
| Oc1c(C(c2ccc(Cl)cc2)N2CCCC2)cc(Cl)c2cccnc12 (stereo unspecified) | -6.42% (inactive) |
| Cc1ccc(C(c2cc(Cl)c3cccnc3c2O)N2CCN(C)CC2)cc1 (stereo unspecified) | 5.08% (inactive) |
| CCN1CCN(C(c2ccc(C(F)(F)F)cc2)c2ccc3cccnc3c2O)CC1 (stereo unspecified) | 16.8% (inactive) |
| CCCCn1c(N)c(N(CCOC)C(=O)COC(=O)COc2c(C)cccc2C)c(=O)[nH]c1=O | -13% (inactive) |
| CC(C)(C)c1cc(NC(=O)CSc2nncs2)n(-c2ccccc2)n1 | 1.18% (inactive) |
| Cc1cc(C(=O)NC(Cc2c[nH]c3ccccc23)C(=O)O)c(C)o1 (stereo unspecified) | 1.37% (inactive) |
| COc1ccc(S(=O)(=O)Nc2ccc3c(c2)N(C(C)=O)CCC3)cc1OC | 4.6% (inactive) |
| O=C(CNS(=O)(=O)c1ccc(F)cc1)N1CCN(c2ccc(F)cc2)CC1 | -9.78% (inactive) |
| COc1ccc(C(=O)c2sc(Nc3ccc(NC(C)=O)cc3)nc2C)cc1 | -2.13% (inactive) |
| CN(C)c1ccc(/C=C2\CCCCC2=O)cc1 | 12.2% (inactive) |
| CN(C)c1ccc(C=C2C=Cc3ccccc32)cc1 | 11.1% (inactive) |
| COc1cc(C(=O)N=c2sccn2C)c([N+](=O)[O-])cc1OC | -1.77% (inactive) |
| O=C(Cn1nnc(-c2ccccc2)n1)N1CCN(c2ccc(F)cc2)CC1 | 11.4% (inactive) |

— PubChem BioAssay AID504329 (Southern Research Specialized Biocontainment Screening …, 2011)
